Bioassay records as filed in PubChem BioAssay.
Pf Dd2 inh = Plasmodium falciparum Dd2 growth inhibition; P. falciparum Dd2 growth, SYBR Green, 72 h; Potency, µM (highest dose often 28.9 µM), without a hit: at the highest dose activity, negative = inhibition, hits mostly inhibitors; 120,000 compounds, 4.3% hits; active = well fitted inhibition curve with a large enough effect;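 also: plate controls were DMSO vehicle for no effect and reference drug for full effect; nearly all actives have a fitted effect of over 65% in size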
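Infected erythrocytes (Dd2, 0.3% parasitemia, 2.5% hematocrit final) are added to compound in RPMI-1640/Albumax II medium, grown 72 h at 37C in low oxygen, then lysed with saponin/Triton-X containing SYBR Green and read by fluorescence.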
The depositor's hits bear a star; i = inactive; [ ] = dose if it differs, or a comment. The entries come from a sample that favours hits as a whole. Potency is read from the fitted curve at half-maximal effect.

SMILES | Pf Dd2 inh
CCOC(=O)c1c(Nc2cccc(C)c2)nnc(-c2ccccc2)c1-c1ccccc1 | i
O=C(NCCCN1CCCc2ccccc21)C1CCCCC(=O)N1Cc1ccccc1 (configuration not stated) | -24%
O=c1n(-c2ccc([N+](=O)[O-])cc2)nc2n1CCN([S+](=O)([O-])c1cccc(C(F)(F)F)c1)C2 | -1%
COCC(=O)NC[C@@H]1C=C(C)[C@H](CC(=O)N2CCN(C(C)=O)CC2)C[C@H]1C(C)C | i
Cn1nc(-c2ccc(C(=O)Nc3cccc(C(F)(F)F)c3)cc2)c2ccccc2c1=O | 3%
CCOC(=O)c1c(C)oc2nc(C)nc(NCCCN3CCN(c4ccc(F)cc4)CC3)c12 | 11µM*
CCN(C(=O)Cn1cccc1-c1nc(-c2ccc(OC)c(F)c2)no1)c1ccccc1 | i
Fc1cccc(-c2cc(-c3cn[nH]c3)c3cncn3c2)c1 | -2%[44.1 µM]
COc1ccc(C(=O)Nc2ncc(-c3ccc(OC)nc3)c3c2OCC3)cc1 | -15%[44.1 µM]
O=C(c1ccncc1)N1CCC2(CC1)NCCc1c2[nH]c2ccccc12 | i
N#Cc1csc(N2CC3CCC(C2)N3CC(F)(F)F)n1 | i
CN(Cc1cccc(-c2nn[nH]n2)c1)C(=O)C1CCCN(CC(N)=O)C1 (configuration not stated) | -11%
CC(C)(C)c1ccc(-n2ncc3c2CCCC3NC(=O)Cc2n[nH]c(=O)[nH]2)cc1 (configuration not stated) | -13%
Cc1cc(C)c([S+](=O)([O-])c2nnn3c2nc(NCc2ccncc2)c2ccccc23)c(C)c1 | 2.2µM*
CCCCn1cc(S(=O)(=O)c2ccccc2)c(=O)c2cc(F)c(N3CCN(CCC)CC3)cc21 | -10%
Cc1cc(F)ccc1OC1CN(C(=O)c2ccc3c(c2)OCO3)C1 | i
COc1ccc(S(=O)(=O)N2CCC(CC(=O)NCc3ccccc3)C2)cc1OC (configuration not stated) | i
CCCC(=O)N1Cc2ccccc2CC2(CCN(Cc3cccnc3)C2)C1 (configuration not stated) | 11µM*
COc1ccc(-c2cc(-c3cccnc3)c3cncn3c2)cc1OC | 10µM*
C=CCCC(CN1CCCC1)Oc1cc(N2CCOCC2)ncn1 (configuration not stated) | -4%
Cc1cc(NC(=O)CCS(=O)(=O)c2cc(Br)cc3c2N(C(=O)C2CC2)CC3)ccc1Br | 4.5µM*
COCCS(=O)(=O)c1ncc(CN(C)C(C)c2ccon2)n1Cc1ccccc1 (configuration not stated) | -4%
Cc1ccc(CN2CC[C@H](c3nc4ccc(C(F)(F)F)cc4[nH]3)C2)cc1 | 11µM*
CC1(C)CN(Cc2cn(Cc3ccccc3)nc2-c2cc3ccccc3o2)CCO1 | 8.9µM*
Cc1c(CCNC(=O)c2ccc(Br)o2)sc2nc(-c3ccc(Cl)cc3)nn12 | -16%
SMILES | Pf Dd2 inh
CSc1ccc(CCNC(=O)c2ccc3c(c2)c(C)c(C)n3Cc2ccc(F)cc2)cc1 | 9%
O=C(NC1CCCCC1)O[C@@H]1CO[C@H]2[C@@H]1OC[C@@H]2NC(=O)c1ccccc1 | -9%[44.1 µM]
Cc1cc(CNC(=O)[C@@H]2CCC[C@@H](NC(=O)CC(C)C)CN(C)C(=O)C2)no1 | 5%[44.1 µM]
Cc1cn2nc(C(=O)N3CCC(NC(=O)c4ccccc4C)CC3)cc2c(=O)[nH]1 | -9%
CC1=C[C@@H](CN(C)Cc2cccnc2)[C@H](C(C)C)C[C@H]1Cc1nnc(-c2ccc([N+](=O)[O-])cc2)o1 | 4.5µM*
Cc1cc2[nH]c(=O)c(=O)[nH]c2cc1S(=O)(=O)N1CCN(c2cccc(C)c2C)CC1 | 7.9µM*
CCOc1ccc(NC(=O)CCn2ccn3nc4c(c3c2=O)CCCC4)cc1 | -7%
c1ccc(CN2CCCCC2c2nc(CCOCC3CCCC3)no2)nc1 (configuration not stated) | -22%
CCOCc1nc(C2CCCN(C(=O)Cc3cccc(C)c3)C2)no1 (configuration not stated) | 20%
CCn1cc(C(=O)N2CCN(c3cc(C)ccc3C)CC2)c(=O)c2cc(S(=O)(=O)N3CCOCC3)ccc21 | -6%
CN1CCCN(S(=O)(=O)c2ccc3c(c2)OCCO3)c2ccccc21 | -23%
COc1ccc(Cn2c3c(c(=O)n2Cc2ccccc2)CCN(Cc2cccc(O)c2)C3)cc1 | i
Cc1noc(C)c1CN1CCCC(COc2ccccc2C(=O)N2CCC(C)CC2)C1 (configuration not stated) | -3%
CNC(=O)C1(N2CCC[C@H]2C(=O)N(C)Cc2cccnc2)CCOCC1 | 6%[44.1 µM]
COc1cccc(C(=O)N2CCC3(CC2)NC(=O)N(Cc2ccccc2)C3=O)c1OC | 8.9µM*
O=C(CN1CC2CC(C1)[C@H]1CCCC(=O)N1C2)Nc1ccc2c(c1)OCCO2 (some centres not stated) | -6%
Cc1ccc(-c2nnc(C3CN(C(=O)Cc4cccc(F)c4)CC34CCOCC4)o2)cc1 (configuration not stated) | i
Cn1cc(-c2cc(=O)c3ccnc(NCc4ccc(F)cc4)c3o2)cn1 | -21%[44.1 µM]
CC1CCN(C(=O)c2c(NC(=O)c3ccccc3F)sc3c2CCC(C(C)(C)C)C3)CC1 (configuration not stated) | 8.9µM*
Cc1cc(C)n(-c2nnc(Nc3cc(Cl)ccc3C)c3ccccc23)n1 | 61%
COc1ccc(-c2noc(CSc3nnc(C)n3-c3ccc(C)cc3)n2)cc1OC | -10%
CC(C)=CCC1(CO)CCCN(Cc2[nH]c3ccc(F)cc3c2C)C1 (configuration not stated) | 2.2µM*
COc1ccc(C(=O)N[C@@H]2CCC[C@@H]2C(=O)N(C)Cc2ccccc2)cc1 | -25%
O=C1Nc2ccccc2CN(Cc2ccc(Cl)cc2)C12CCNC2 (configuration not stated) | 10µM*
Cc1ccc(Cl)cc1Nc1nn2c(=O)c3ccc(C(=O)NCc4cccs4)cc3nc2s1 | i
SMILES | Pf Dd2 inh
CSc1ccc(-c2cccc(CN)c2)cc1 | 10µM*
COCc1cc(CN(C)C(=O)CCc2cc3n(n2)CCNC3)[nH]n1 | 5%
O=C(CCNc1c(-c2cccc(F)c2)nc2cnccn12)N1CCCC1 | i
O=C(c1cnccn1)N1CCC(N2C(=O)C(OCC3CC3)C23CCCCC3)CC1 (configuration not stated) | -25%
CCCN1CCN(CCCNC(=O)Cn2nc(C)n3c(cc4c(OC)cccc43)c2=O)CC1 | -4%
COC1CN(c2cccc(F)c2)C12CCN(C(=O)NC(C)(C)C)CC2 (configuration not stated) | i
CC1CCC2(CC1)NC(=O)N(CC(=O)Nc1ccccc1C(F)(F)F)C2=O (configuration not stated) | i
CC(=O)c1ccccc1OCC(O)Cn1c(CO)nc2ccccc21 (configuration not stated) | i
c1ccc(-c2ccccc2Nc2cnc3ccc(-n4ccnc4)nn23)cc1 | i
CCN1c2cc(C(=O)Nc3ccc(OC)cc3OC)ccc2C(=O)N2CCCC21 (configuration not stated) | -11%
